Values joined by “and” are separate entries in the source; they are usually repeats but may differ in a detail not shown here. Equal values may be shown once. Active and inactive are the calls of the source.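 The calls were made as follows, unless noted: active = thallium flux through the channel raised or lowered by more than 3 SD from vehicle-only wells, actives on both sides; inactive = the rest.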
Assays:
[1] = Wnt pathway potentiators raising nuclear beta-catenin – imaging, WNT3A-conditioned medium, mouse C2C12, NPC library, primary screen (AID 1117326; in the data active = nuclear beta-catenin stimulation mostly above about 4.2%, no sharp cut-off; inactive = mostly below about 10%); conditions: stronger effect = higher value
[2] = stimulators of insulin release from INS-1E, primary screen, cell-based, 5 mM glucose, NPC library (AID 1117329;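 active = compound raises insulin release from rat beta cells at 5 mM glucose, no numeric limit stated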); conditions: rat INS-1E insulin secretion, at 10 µM, stronger effect = higher value
[3] = growth inhibition of GSK3B-pretreated HCT116 cells – cell-based, CellTiter-Glo, 0.2 to 20 µM (AID 1117336;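 active = compounds lowering colon cancer cell viability after pretreatment blocking the GSK3B kinase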); conditions: HCT116 viability after GSK3B inhibitor, at 20 µM, stronger effect = higher value
[4] = inhibition of endothelial tube formation, primary screen, imaging, VEGF stimulated, CD31 staining, tube area, NPC library (AID 1117340;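 active = compound that reduces growth-factor-driven endothelial tube area in a mixed cell culture, no cutoff stated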); conditions: VEGF-stimulated ADSC/ECFC co-culture, at 10 µM, stronger effect = higher value
[5] = GLP1 release stimulators, primary, NCI-H716, NPC library (AID 1117341;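 active = compound raises GLP1 secretion from the human gut endocrine cells, with no numeric limit stated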); conditions: NCI-H716 cells, at 10 µM, stronger effect = higher value
[6] = HCT116 colon cancer cell growth inhibition, primary screen, CellTiter-Glo luminescence, NPC library (AID 1117342;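 active = compounds that lower survival of HCT116 colon cancer cells in the luminescence readout, no numeric limit stated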); conditions: at 20 µM (top of the series)
[7] = reduced SW480 viability measured with CellTiter-Glo, NPC library, primary (AID 1117343;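 active = compounds that lower viability of the colon cancer cells in the luminescence readout, with no numeric limit stated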); conditions: CellTiter-Glo luminescence; at 20 µM (top of the series)
[8] = NPC library primary testing for decreased DLD-1 cell viability via CellTiter-Glo (AID 1117346;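 active = compounds that lower survival of DLD-1 colon cancer cells in the luminescence readout, no cutoff given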); conditions: DLD-1 viability, CellTiter-Glo luminescence; at 20 µM (top of the series)
[9] = target: 6-phosphogluconate dehydrogenase, decarboxylating (Homo sapiens) (UniProt P52209); assay: inhibition of human phosphogluconate dehydrogenase – biochemical, recombinant enzyme, NADPH absorbance, primary screen (AID 1159550;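 active = at least 20% inhibition of 6-phosphogluconate dehydrogenase activity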); conditions: recombinant 6PGD, NADPH absorbance 341 nm; at 10 µM; stronger effect = higher value
[10] = EMT-state selective cytotoxicity in co-culture – imaging, PC-3E GFP, TEM4-18 mCherry, primary screen (AID 1345086;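 active = compounds killing one labelled cell type while sparing the other, by normalised counts and ratio limits, not self-fluorescent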;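 as to all read-outs here: cells exposed to compound for 72 h before imaging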;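 as to red/green cell ratio (normalised): normalised mesenchymal count divided by normalised epithelial count so high means epithelial killing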); conditions: PC-3E GFP / TEM4-18 mCherry co-culture, imaging cell counts, at 1 µM; for red/green cell ratio (normalised): actives lie on both sides, counts scaled to control wells, 1 = unselective
[11] = viability loss with induced miR-34 in A549 – imaging, A549 dox-inducible miR-34, nuclei and caspase counts, primary screen (AID 1347080;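 active = compounds whose cell count with miR-34 switched on is under 0.7 times the count with it off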); conditions: A549 miR-34 inducible, Hoechst nuclei count, 48 h
[12] = MELAS cybrid and Rieske KO viability enhancers – cell-based, MELAS cybrids, Rieske KO mouse fibroblasts, CellTiter-Glo, primary screen (AID 1508586;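 active = mean z-score across replicates of 1.96 or higher in either the MELAS or the Rieske mutant cell line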;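 also: z relative to plate mean and SD of compound and empty wells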); conditions: low glucose
[13] = target: NAD(+) hydrolase SARM1 (Homo sapiens) (UniProt Q6SZW1); assay: blocking NAD cleavage by SARM1 SAM-TIR – cell lysate, NAD-Glo luminescence (AID 1508614;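 active = compound whose remaining NAD level is above about 45 nM, limit read from the data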;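 also: higher remaining NAD means stronger inhibition of SARM1 NADase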); conditions: SAM-TIR HEK293T lysate NADase, at 1 µM, stronger effect = higher value
[14] = target: Mitogen-activated protein kinase 7 (Homo sapiens) (UniProt Q13164); assay: Gal4-ERK5 driven luciferase induction – cell-based, HTS, primary screen (AID 1508626;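 active = luciferase signal above three times the same-plate solvent-only control wells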;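 also: luciferase driven by Gal4-ERK5 fusion binding five Gal4 sites before minimal TATA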); conditions: HeLa Gal4-ERK5 transactivation, 18 h, at 5 µM, stronger effect = higher value
F380Y = assay: BK channel mutant inhibitors and activators – cell-based, U2OS BacMam, thallium flux, beta subunits, selectivity assay, profiling panel (AID 1259406); conditions: U2OS BacMam BK variants, at 30 µM;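 also: initial slope of Thallos dye fluorescence rise after thallium is added; log ratio against the mean of 0.3% DMSO vehicle wells on the same plate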
F380Y/beta2Delta = assay: as above; conditions: U2OS BacMam BK variants, at 30 µM
[15] = target: Calcium-activated potassium channel subunit alpha-1 (Homo sapiens) + Leucine-rich repeat-containing protein 26 (Homo sapiens) (UniProt Q12791+Q2I0M4); assay: as above; conditions: U2OS BacMam BK variants, F380Y/Slo1WT/gamma1, at 30 µM
R275C = assay: as above; conditions: U2OS BacMam BK variants, at 30 µM
R275C/beta1 = assay: as above; conditions: U2OS BacMam BK variants, at 30 µM
R275C/beta2Delta = assay: as above; conditions: U2OS BacMam BK variants, at 30 µM
[16] = measured here: epithelial PC-3E GFP cell survival
[17] = measured here: mesenchymal TEM4-18 mCherry cell survival
[18] = stronger effect = lower value, cell number ratio, induced over uninduced
[19] = measured here: relative caspase fold change +Dox/-Dox
[20] = measured here: total cells with miR-34 induction, stronger effect = lower value
[21] = measured here: total cells without miR-34 induction
[22] = MELAS cybrid survival, CellTiter-Glo 48 h, stronger effect = higher value
[23] = Rieske KO mouse fibroblast survival, CellTiter-Glo 72 h

Calcium-activated potassium channel subunit alpha-1 (Homo sapiens) + Leucine-rich repeat-containing protein 26 (Homo sapiens), sequence (Q2I0M4 whole entry, looked up, one chain of several): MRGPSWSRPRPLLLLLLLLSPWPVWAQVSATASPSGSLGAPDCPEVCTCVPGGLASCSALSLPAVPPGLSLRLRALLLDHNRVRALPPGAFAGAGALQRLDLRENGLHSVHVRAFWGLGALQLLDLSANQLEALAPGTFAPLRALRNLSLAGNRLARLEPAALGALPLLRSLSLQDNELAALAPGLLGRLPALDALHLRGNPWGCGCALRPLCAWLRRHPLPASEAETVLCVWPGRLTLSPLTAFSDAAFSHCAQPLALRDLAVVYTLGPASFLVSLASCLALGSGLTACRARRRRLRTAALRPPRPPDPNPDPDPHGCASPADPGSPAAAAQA
6-phosphogluconate dehydrogenase, decarboxylating (Homo sapiens), sequence (P52209 whole entry, looked up): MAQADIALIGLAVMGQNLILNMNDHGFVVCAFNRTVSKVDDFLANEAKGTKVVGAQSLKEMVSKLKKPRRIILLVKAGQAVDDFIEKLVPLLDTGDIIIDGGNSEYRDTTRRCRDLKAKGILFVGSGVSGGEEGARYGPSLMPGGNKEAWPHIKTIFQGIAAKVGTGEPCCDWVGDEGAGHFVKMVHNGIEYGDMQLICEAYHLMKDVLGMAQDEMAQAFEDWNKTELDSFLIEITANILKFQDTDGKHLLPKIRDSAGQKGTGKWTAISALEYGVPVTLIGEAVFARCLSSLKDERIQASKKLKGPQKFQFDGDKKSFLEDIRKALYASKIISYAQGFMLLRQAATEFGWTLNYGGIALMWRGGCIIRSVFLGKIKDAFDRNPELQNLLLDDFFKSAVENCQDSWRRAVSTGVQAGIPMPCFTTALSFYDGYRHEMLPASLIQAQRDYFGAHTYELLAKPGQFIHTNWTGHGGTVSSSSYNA
Mitogen-activated protein kinase 7 (Homo sapiens), sequence (Q13164 whole entry, looked up, the tested form may be a part): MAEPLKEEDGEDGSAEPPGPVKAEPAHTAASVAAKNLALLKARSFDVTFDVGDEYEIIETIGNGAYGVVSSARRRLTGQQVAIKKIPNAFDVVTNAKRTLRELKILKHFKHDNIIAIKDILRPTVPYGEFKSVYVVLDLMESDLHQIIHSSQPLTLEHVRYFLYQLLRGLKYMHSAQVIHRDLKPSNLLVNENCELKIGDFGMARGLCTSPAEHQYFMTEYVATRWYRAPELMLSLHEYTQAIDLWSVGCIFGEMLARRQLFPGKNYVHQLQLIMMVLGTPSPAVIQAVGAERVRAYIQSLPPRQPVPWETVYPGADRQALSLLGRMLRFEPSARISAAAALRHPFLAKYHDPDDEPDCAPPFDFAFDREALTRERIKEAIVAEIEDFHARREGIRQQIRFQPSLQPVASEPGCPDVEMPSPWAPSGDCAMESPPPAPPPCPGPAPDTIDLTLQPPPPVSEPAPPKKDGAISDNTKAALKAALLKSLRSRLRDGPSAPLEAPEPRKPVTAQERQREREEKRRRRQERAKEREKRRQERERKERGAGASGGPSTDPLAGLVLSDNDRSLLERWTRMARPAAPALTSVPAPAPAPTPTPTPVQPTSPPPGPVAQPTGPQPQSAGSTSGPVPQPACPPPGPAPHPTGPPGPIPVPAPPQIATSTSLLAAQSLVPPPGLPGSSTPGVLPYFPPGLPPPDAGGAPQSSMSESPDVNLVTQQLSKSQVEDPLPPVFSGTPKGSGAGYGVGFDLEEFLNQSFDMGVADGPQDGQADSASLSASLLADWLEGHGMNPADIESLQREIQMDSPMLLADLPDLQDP
NAD(+) hydrolase SARM1 (Homo sapiens), sequence (Q6SZW1 whole entry, looked up, the tested form may be a part): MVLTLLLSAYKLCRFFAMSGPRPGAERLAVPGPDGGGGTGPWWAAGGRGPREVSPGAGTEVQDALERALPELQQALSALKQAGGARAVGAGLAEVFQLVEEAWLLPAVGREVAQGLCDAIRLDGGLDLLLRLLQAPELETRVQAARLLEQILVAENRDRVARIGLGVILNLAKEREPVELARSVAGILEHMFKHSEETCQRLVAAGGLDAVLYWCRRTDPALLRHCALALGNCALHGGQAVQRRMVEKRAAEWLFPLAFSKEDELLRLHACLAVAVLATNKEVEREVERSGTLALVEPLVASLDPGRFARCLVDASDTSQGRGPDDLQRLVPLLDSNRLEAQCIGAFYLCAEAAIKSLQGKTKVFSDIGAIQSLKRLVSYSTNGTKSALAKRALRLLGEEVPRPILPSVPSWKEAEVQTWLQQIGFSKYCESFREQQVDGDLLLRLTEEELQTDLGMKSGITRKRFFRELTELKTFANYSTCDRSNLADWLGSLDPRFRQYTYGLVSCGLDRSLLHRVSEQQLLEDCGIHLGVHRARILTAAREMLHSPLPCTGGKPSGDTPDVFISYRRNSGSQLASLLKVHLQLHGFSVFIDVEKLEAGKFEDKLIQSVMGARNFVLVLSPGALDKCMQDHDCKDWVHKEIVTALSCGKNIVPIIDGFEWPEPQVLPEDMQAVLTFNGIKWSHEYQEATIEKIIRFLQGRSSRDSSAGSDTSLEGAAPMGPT

NS(=O)(=O)c1cc2c(cc1C(F)(F)F)NC(Cc1ccccc1)NS2(=O)=O (stereo not given)
-0.203: z-score [12, 23]
3.31 and 1.41 and 3.71: fold change [11, 19]
1.22: normalised cell number [10, 17]
10100 and 9580 and 13500: cell count [11, 21]
10000 and 8170 and 11600: cell count [11, 20]
1.12: normalised cell number [10, 16]
inactive: nuclear beta-catenin stimulation ([1]; at 10 µM) 0.1% | insulin secretion stimulation [2] 0.8% | viability decrease [3] -5.2% | tube area decrease [4] -25.6% | GLP1 secretion stimulation [5] 1.6% | inhibition of viability [6] -9.63% | viability decrease (inhibition) [7] 18.1% | viability decrease (inhibition) [8] -18.1% | inhibition [9] -18.8% | red/green cell ratio (normalised) [10] 1.09 | fold change [11, 18] 0.994 and 0.853 and 0.857 | z-score [12, 22] 0.478 | remaining NAD [13] 10 nM | luciferase signal [14] 36 AU | log fold change Tl+ flux (F380Y) 0.0508 | log fold change Tl+ flux (F380Y/beta2Delta) 0.0485 | log fold change Tl+ flux [15] -0.0118 | log fold change Tl+ flux (R275C) 0.0405 | log fold change Tl+ flux (R275C/beta1) 0.0248 | log fold change Tl+ flux (R275C/beta2Delta) 0.0558
1.7%: nuclear beta-catenin stimulation ([1]; stimulation, at 2 µM)

NS(=O)(=O)c1cc2c(cc1C(F)(F)F)NCNS2(=O)=O
0.95: normalised cell number [10, 16]
10900 and 9840 and 13200: cell count [11, 21]
0.185: z-score [12, 23]
10100 and 9100 and 10600: cell count [11, 20]
inactive: nuclear beta-catenin stimulation ([1]; at 10 µM) -1% | insulin secretion stimulation [2] -0.5% | viability decrease [3] -8.5% | tube area decrease [4] -8.6% | GLP1 secretion stimulation [5] 0.4% | inhibition of viability [6] -2% | viability decrease (inhibition) [7] 10.4% | viability decrease (inhibition) [8] -13.4% | inhibition [9] -4.61% | red/green cell ratio (normalised) [10] 1.07 | fold change [11, 18] 0.934 and 0.925 and 0.803 | z-score [12, 22] 0.119 | remaining NAD [13] 10 nM | luciferase signal [14] 40 AU | log fold change Tl+ flux (F380Y) -0.0227 | log fold change Tl+ flux (F380Y/beta2Delta) 0.0255 | log fold change Tl+ flux [15] -0.0239 | log fold change Tl+ flux (R275C) -0.0328 | log fold change Tl+ flux (R275C/beta1) -0.0725 | log fold change Tl+ flux (R275C/beta2Delta) 0.0545
2.9 and 1.27 and 0.875: fold change [11, 19]
1.02: normalised cell number [10, 17]
1%: nuclear beta-catenin stimulation ([1]; stimulation, at 2 µM)

OCCN1CCN(CCCN2c3ccccc3Sc3ccc(Cl)cc32)CC1
1.32: normalised cell number [10, 17]
0.97: normalised cell number [10, 16]
2.8%: nuclear beta-catenin stimulation ([1]; stimulation, at 2 µM)
active: nuclear beta-catenin stimulation ([1]; at 10 µM) 73.5% | viability decrease [3] 99.5% | tube area decrease [4] 104% | GLP1 secretion stimulation [5] 45% | inhibition of viability [6] 100% | viability decrease (inhibition) [7] 116% | viability decrease (inhibition) [8] 101% | log fold change Tl+ flux (F380Y) 0.23 | log fold change Tl+ flux (F380Y/beta2Delta) 0.336 | log fold change Tl+ flux (R275C) -0.201 | log fold change Tl+ flux (R275C/beta1) 0.341
0.539: z-score [12, 23]
inactive: insulin secretion stimulation [2] 3.5% | inhibition [9] 10.3% | red/green cell ratio (normalised) [10] 1.35 | z-score [12, 22] 0.299 | remaining NAD [13] 10 nM | luciferase signal [14] 44 AU | log fold change Tl+ flux [15] -0.0145 | log fold change Tl+ flux (R275C/beta2Delta) -0.0309

CSc1ccc2c(c1)N(CCC1CCCCN1C)c1ccccc1S2 (stereo not given)
active: viability decrease [3] 110% | tube area decrease [4] 103% | inhibition of viability [6] 112% | viability decrease (inhibition) [7] 133% | viability decrease (inhibition) [8] 101% | log fold change Tl+ flux (F380Y/beta2Delta) 0.193 | log fold change Tl+ flux (R275C) -0.424 | log fold change Tl+ flux (R275C/beta1) 0.517 | log fold change Tl+ flux (R275C/beta2Delta) -0.136
inactive: nuclear beta-catenin stimulation ([1]; at 10 µM) 22.9% | insulin secretion stimulation [2] 5.6% | GLP1 secretion stimulation [5] 12.4% | inhibition [9] -1.24% | red/green cell ratio (normalised) [10] 1.09 | remaining NAD [13] 10 nM | luciferase signal [14] 40 AU | log fold change Tl+ flux (F380Y) 0.0395 | log fold change Tl+ flux [15] 0.0351
0.88: normalised cell number [10, 16]
-1.63 (inactive) and -1.09: z-score [12, 22]
0.0893 and 2.14: z-score [12, 23]
0.96: normalised cell number [10, 17]
1.6%: nuclear beta-catenin stimulation ([1]; stimulation, at 2 µM)

CC(N=C(NC#N)Nc1ccncc1)C(C)(C)C (stereo not given)
1.21: normalised cell number [10, 16]
-0.266 and 0.371: z-score [12, 23]
inactive: nuclear beta-catenin stimulation ([1]; at 10 µM) -0.6% | insulin secretion stimulation [2] 2.1% | viability decrease [3] -8.9% | tube area decrease [4] -9.6% | GLP1 secretion stimulation [5] -3.6% | inhibition of viability [6] 12.1% | viability decrease (inhibition) [7] -10.1% | viability decrease (inhibition) [8] 5.8% | inhibition [9] -10.6% | red/green cell ratio (normalised) [10] 1.42 | z-score [12, 22] 0.121 and 0.328 | remaining NAD [13] 10 nM | luciferase signal [14] 64 AU | log fold change Tl+ flux (F380Y) -0.0323 | log fold change Tl+ flux (F380Y/beta2Delta) 0.0089 | log fold change Tl+ flux [15] -0.0269 | log fold change Tl+ flux (R275C) 0.000868 | log fold change Tl+ flux (R275C/beta1) 0.00651 | log fold change Tl+ flux (R275C/beta2Delta) -0.00406
-1.6%: nuclear beta-catenin stimulation ([1]; stimulation, at 2 µM)
1.72: normalised cell number [10, 17]

NCC(=O)CCC(=O)O
inactive: nuclear beta-catenin stimulation ([1]; at 10 µM) 0.4% | insulin secretion stimulation [2] 1.9% | viability decrease [3] 26.6% | tube area decrease [4] -10.4% | GLP1 secretion stimulation [5] -1.4% | inhibition of viability [6] 18.9% | viability decrease (inhibition) [7] 19.8% | viability decrease (inhibition) [8] 1% | inhibition [9] -28.8% | red/green cell ratio (normalised) [10] 1.08 | fold change [11, 18] 0.951 and 0.95 and 0.866 | z-score [12, 22] -0.348 | remaining NAD [13] 10 nM | luciferase signal [14] 84 AU | log fold change Tl+ flux (F380Y) -0.035 | log fold change Tl+ flux (F380Y/beta2Delta) -0.0239 | log fold change Tl+ flux [15] 0.011 | log fold change Tl+ flux (R275C) -0.000596 | log fold change Tl+ flux (R275C/beta1) -0.0231 | log fold change Tl+ flux (R275C/beta2Delta) -0.0499
0.0439: z-score [12, 23]
9310 and 7910 and 11200: cell count [11, 20]
1.3: normalised cell number [10, 16]
1.4: normalised cell number [10, 17]
9780 and 8320 and 12900: cell count [11, 21]
1.44 and 0.654 and 2.02: fold change [11, 19]
-0.9%: nuclear beta-catenin stimulation ([1]; stimulation, at 2 µM)

Source: PubChem BioAssay
